From PubChem BioAssay AID463173 (ICCB-Longwood Screening Facility, Harvard Medical School, 2010)
The campaign covered roughly 52,000 compounds. About 4,300 (8.3%) were called active. Rule as the data show it: active = survival mostly below about 52% (no sharp cut-off); inactive = mostly above about 56%. The sample as a whole holds a higher share of actives than the screen did.

Each molecule was assayed on DeltatarO mutant (assay: growth inhibition of S. aureus wild type versus tarO mutant, primary screen, teichoic acid synthesis inhibitors, RN4220, OD600 (AID 463173)). Settings: OD600, 18 h, active compounds read low, screened at 18.75 µg/mL (by protocol).
With `COc1ccc(CN2C(=O)N(c3ccc(F)cc3)C(=O)C2CC(=O)Nc2ccccc2)cc1` (configuration not stated) the survival was 77% (inactive). `COc1ccccc1C(=O)Nc1nnc2n1CCS2` was tested, and the survival was 69% (inactive). For `Cc1ccc2nc(Cl)c3cc(C(=O)N(C)C4CCCCC4)sc3c2c1`, the survival was 46% (inactive). `COc1cccc(CNC(=O)c2c(O)nc3ccccn3c2=O)c1` was tested, and the survival was 43% (active). In the case of `CCOC(=O)c1c(-c2ccc(C)cc2)csc1NC(=O)c1cc(=O)c2cc(C)ccc2o1`, the survival was 42% (active). For `Cc1ccccc1-c1noc(-c2ccc(NC3CCCC3)c([N+](=O)[O-])c2)n1`, the survival was 66% (inactive). For `COC(=O)c1ccccc1NC(=O)Cn1cnc2sc(C)c(S(=O)(=O)N3CCC(C)CC3)c2c1=O`, the survival was 59% (inactive). With `CC1=C(c2ccc(C)c(C)c2)S(=O)(=O)N(Cc2ccc(C(=O)NCc3cccc(C)c3)cc2)C1=O` the survival was 77% (inactive). With `COc1cccc(-c2cc(C(=O)Nc3ccc(OC)cc3OC)no2)c1` the survival was 56% (inactive). With `COc1ccc(Cl)cc1NC(=O)c1cnc(SC)nc1-c1ccccc1` the survival was 49% (inactive). For `CCc1ccccc1NC(=O)c1cc2sc(Cl)cc2n1CC`, the survival was 77% (inactive). In the case of `COCCN(Cc1ccc(C)c(Br)c1)S(=O)(=O)c1ccc2[nH]c(=O)ccc2c1`, the survival was 20% (active). `Cc1cccc(C(=O)Nc2sc3c(c2C(=O)N2CCCCC2)CCC(C)C3)c1` (configuration not stated) was tested, and the survival was -6% (active). With `COc1ccc(CCNc2nc3cc(OC)c(OC)cc3c3nc(-c4cccnc4)nn23)cc1OC` the survival was 117% (inactive). For `CCc1ccc(-c2cn3c(n2)sc2cc(C(=O)NC4CCCCCC4)ccc23)cc1`, the survival was 79% (inactive). With `CCc1ccccc1NC(=O)Cn1c(=O)n(CCCS(=O)(=O)C2CCCCC2)c(=O)c2ccccc21` the survival was 86% (inactive). In the case of `COc1ccccc1CNS(=O)(=O)c1ccc2c(c1)CC(C)N2C(C)=O` (configuration not stated), the survival was 71% (inactive). `Cc1ccc(CSCCNC(=O)C2CCN(S(=O)(=O)Cc3ccccc3)CC2)cc1` was tested, and the survival was 99% (inactive). With `Fc1ccc(C2=CC(c3ccc(F)cc3)n3c(nc4ccccc43)N2)cc1` (configuration not stated) the survival was 87% (inactive). With `COCCCNC(=O)Cn1cnc2sc(C)c(S(=O)(=O)N3CCC(C)CC3)c2c1=O` the survival was 69% (inactive). In the case of `Cc1ccc(OCCSc2nc3ccccc3n2CC(=O)NC(C)C)cc1`, the survival was 52% (inactive). For `COc1ccc(S(=O)(=O)NCCS(=O)(=O)N2CCN(c3ccccc3)CC2)cc1C`, the survival was 102% (inactive). For `COc1ccc(C2=C(Nc3ccc(C)cc3C)c3ccccc3C2=O)cc1`, the survival was 71% (inactive). In the case of `O=C(NCc1ccc2c(c1)CCN2C(=O)c1ccccc1)c1ccccc1`, the survival was 79% (inactive). `COc1cc(NC(=O)c2sc3nc4n(c(=O)c3c2C)CCCCC4)cc(OC)c1OC` was tested, and the survival was 42% (active). In the case of `COc1ccc(C(C(=O)NC2CCCC2)N(Cc2ccco2)C(=O)Cn2nc(C(F)(F)F)c3c2CCCC3)cc1` (configuration not stated), the survival was 91% (inactive). For `CCCCCCSc1ncc(C#N)c(N)n1`, the survival was 84% (inactive). In the case of `O=C(/C(=C\c1ccc(F)cc1)n1ccccc1=O)N1CCCC1`, the survival was 102% (inactive). `CCOc1ccc(N(C)C(CNS(=O)(=O)c2ccccc2)c2ccccc2)cc1` (configuration not stated) was tested, and the survival was 87% (inactive). For `Cc1cc(=O)n2c(C(=O)Nc3ccc(C)c(Cl)c3)c(C(=O)Nc3ccccc3)sc2n1`, the survival was 56% (active). In the case of `O=C(O)c1c(-c2ccccc2)oc2ccc(OCc3c(F)cccc3Cl)cc12`, the survival was 29% (active). With `CCOC(=O)c1cc(C(=O)OCC)c(=S)[nH]c1O` the survival was 98% (inactive). For `CCCc1nnc(NC(=O)c2nc(SCC)ncc2Cl)s1`, the survival was 76% (inactive). In the case of `CC(C)Oc1ccc(CNC(=O)c2ccc3c(c2)N(C)C(=O)C2CCCCN32)cc1` (configuration not stated), the survival was 37% (active). With `Cc1cccc(NC(=O)CSc2nc(-c3cccs3)nc3cc(=O)[nH]n23)c1` the survival was 87% (inactive). `CCCCn1cc(S(=O)(=O)c2ccc(Cl)cc2)c(=O)c2cc(F)c(N3CCCC(C)C3)cc21` (configuration not stated) was tested, and the survival was 117% (inactive). With `COc1ccc(Cl)cc1NC(=O)c1nc(S(C)(=O)=O)ncc1N(Cc1ccc(C)cc1)Cc1ccco1` the survival was 103% (inactive). `CCc1nn(CC(=O)NCCCc2ccccc2)c(=O)c2cc3ccccc3n12` was tested, and the survival was 90% (inactive). For `CC1CCN(c2nc3ccc(C(=O)NCc4ccc(Cl)cc4)cc3s2)CC1`, the survival was 128% (inactive). With `Cc1ccc(S(=O)(=O)NCC2CCC(C(=O)NCCc3ccccc3)CC2)cc1` (configuration not stated) the survival was 81% (inactive). With `COC(=O)c1ccc(NC(=O)CSc2n[nH]c(-c3ccccc3)n2)cc1` the survival was 88% (inactive). With `C#CCOc1ccc(-c2nnc(Nc3cccc(C)c3)c3ccccc23)cc1` the survival was 31% (active). For `Cc1cc(-n2ccnc(NCCc3ccc(S(N)(=O)=O)cc3)c2=O)ccc1Br`, the survival was 94% (inactive). For `CCc1ccc(C2C(C(=O)Nc3ccccc3)=C(C)Nc3c(C(=O)Nc4ccc(C)cc4)cnn32)cc1` (configuration not stated), the survival was 17% (active). `Cc1noc(-c2ccc(-c3noc(-c4ccc(F)cc4)n3)cc2)n1` was tested, and the survival was 72% (inactive). `CC(=O)Nc1ccc(OC(=O)c2ccco2)cc1` was tested, and the survival was 71% (inactive). For `Cc1nn2c(=O)cc(COC(=O)c3cccc(NC(=O)c4ccc(C(C)(C)C)cc4)c3)nc2s1`, the survival was 85% (inactive). In the case of `CCOc1ccccc1C1CC(=O)Nc2c1c(=O)n(C)c1ncnn21` (configuration not stated), the survival was 164% (inactive). For `CC(Sc1cn(CCNC(=O)c2ccccc2F)c2ccccc12)c1ccccc1` (configuration not stated), the survival was 42% (active). In the case of `O=C(Nc1nnc(S(=O)(=O)Nc2ccccc2)s1)C1CCCCC1`, the survival was 31% (active). In the case of `COc1ccc(CSc2nc3ccncc3n2CC(=O)Nc2ccc(C)c(F)c2)cc1`, the survival was 85% (inactive). For `Cc1nc2c(C(=O)NC(C)c3ccccc3)cnn2c(C)c1Cc1ccccc1` (configuration not stated), the survival was 72% (inactive). For `O=C(Nc1ccc(Cl)c(C(F)(F)F)c1)C(Cc1ccccc1)NS(=O)(=O)c1ccc(Br)s1` (configuration not stated), the survival was 82% (inactive). With `Cc1sc(-n2cccc2)c(C(C)NC(=O)Nc2cccc(C(F)(F)F)c2)c1C` (configuration not stated) the survival was 23% (active). In the case of `CCc1nn(Cc2c(C)cc(C)cc2C)c(=O)c2cc3cc(C)ccc3n12`, the survival was 88% (inactive). `Nc1ncc(S(=O)(=O)Nc2ccc(OC(F)(F)F)cc2)cn1` was tested, and the survival was 79% (inactive). `COc1cccc(CNc2nc3c(-c4ccccc4)nnn3c3ccccc23)c1` was tested, and the survival was 84% (inactive).
